Reference: article PMC4552634, “A New Set of Chemical Starting Points with Plasmodium falciparum Transmission-Blocking Potential for Antimalarial Drug Discovery” (PLoS ONE, 2015)
Like-named read-outs stand apart in the source and are kept apart here. Screen size: about 13,000 compounds; about 3,200 (25%) showed an effect of 50% or more. Some of the results follow.

Test system: P. falciparum stage V gametocytes
Set-up: BacTiter-Glo ATP luminescence viability of purified stage V gametocytes in 384-well plates, per cent inhibition versus DMSO
Conditions: 48 h, 5 µM, inhibitor

Row | SMILES | % Inhibition | % Inhibition (% Inhibition)
1 | CCc1ccc(C2CCN(CCCCNC(=O)c3ccc(NC(=O)c4ccc(Cl)cc4)cc3)CC2)cc1 [TCMDC-138351] | 54.3% | –
2 | Cc1ccc(N2C(=O)C3C(C2=O)C2(c4ccccc4)C(=O)C3(c3ccccc3)C(c3ccccc3)=C2c2ccccc2)c(C)c1 (centres unmarked) [TCMDC-124184] | 31.21% | –
3 | O=C(Nc1cccc(-c2cccc(-c3nc4ccccc4[nH]3)c2)c1)Nc1ccc(Cl)c(Cl)c1 [TCMDC-133276] | -27.25% | –
4 | CC(C)(C)SCC(O)Cn1c2ccc(Br)cc2c2cc(Br)ccc21 (stereo not drawn) [TCMDC-124058] | -64.42% | –
5 | N#Cc1cncc(-c2nc3c(N4CCN(c5cnccn5)CC4)cccc3n2CCNCc2ccccc2)c1 [TCMDC-133413] | -21.4% | –
6 | O=C(O)c1ccc2nc(-c3ccccn3)c(-c3ccccn3)nc2c1 [TCMDC-123820] | -4.631% | –
7 | Cc1c(Cc2ccc(C(C)C)cc2)cnc2nc(N)nc(N)c12 [TCMDC-138044] | 4.775% | –
8 | COc1ccc(CN2CCC(NCc3cccc(C(F)(F)F)c3)CC2)cc1 [TCMDC-141652] | 21.67% | –
9 | CCCc1cc(N2CCC(N3CCCC3)CC2)nc(Nc2ccc(OC)cc2)n1 [TCMDC-132387] | 2.102% | –
10 | CCCCCCNC(=O)c1nn(CCN2CCC(N3CCCC3)CC2)cc1-c1ccc(Cl)c(Cl)c1 [TCMDC-141907] | 27.94% | –
11 | Cc1ccc(NC(=O)Nc2ccc(Cl)c(C(F)(F)F)c2)cc1-c1ccc(C(=O)Nc2ccncc2)cc1 [TCMDC-133700] | -87.03% | –
12 | CN1CCN(c2cc(NC(=O)c3ccc(-c4ccc(Cl)cc4)cc3)ccc2Cl)CC1 [TCMDC-138671] | -15.54% | –
13 | Cc1nc2ccccc2c(=O)n1NCc1ccc(Cl)c(Cl)c1 [TCMDC-131405] | 15.32% | –
14 | O=C(Nc1ccc(Cl)cc1)Nc1nc2ccc([N+](=O)[O-])cc2[nH]1 [TCMDC-137530] | 30.09% | –
15 | O=C(Nc1ccc(N2CCN(Cc3ccccc3)CC2)cc1)c1cccs1 [TCMDC-124320] | -18.09% | –
16 | Oc1cccc(-c2nc3cc(C4=NC5CCCCC5N4)ccc3[nH]2)c1 (centres unmarked) [TCMDC-137219] | – | -17.08%
17 | Cc1cccc2[nH]c(-c3cccc(-c4ccc(NC(=O)Nc5cccc(C#N)c5)cc4)c3)nc12 [TCMDC-133192] | 2.358% | –
18 | C[C@@H](CC1CCCCC1)OC(=O)N(C)[C@@H]1CCN(C#N)C1 [TCMDC-138502] | 39.73% | –
19 | Cc1ccc(C)c(NC(=O)CC2C(=O)N(c3ccccc3)C(=S)N2Cc2ccco2)c1 (stereo not drawn) [TCMDC-124000] | 88.68% | –
20 | COc1c(C2CCN(CCN3CCC(CNC(=O)c4ccc(-c5ccc(C#N)cc5)cc4)CC3)CC2)ccc2c1CCCC2 [TCMDC-138859] | 105.9% | –
21 | Cc1cc(C(=O)NCc2ccc(-c3c(C)noc3C)cc2)n(-c2ccc(Cl)cc2)n1 [TCMDC-133781] | 35.85% | –
22 | COc1cc(C(=O)Nc2ccc3nc(N4CCN(C)CC4)cc(C)c3c2)cc(OC)c1OC [TCMDC-123591] | 10.02% | –
23 | Cc1cc(NN=Cc2ccccc2F)c2cccc(C)c2n1 [TCMDC-142068] | -42.7% | –

Row | SMILES | % Inhibition | % Inhibition (% Inhibition)
24 | COc1cc(N)c(Cl)cc1C(=O)NC1CCC(NCC2CCCCC2)CC1 (stereo not drawn) [TCMDC-136726] | 0.4196% | –
25 | Cc1ccc(NC(=O)c2ccc3ncccc3c2)cc1OC1CCN(Cc2ccc(F)cc2)CC1 [TCMDC-133747] | -16.12% | –
26 | Cc1cc(OCC2CCCO2)c2cc(NC(=O)C(=O)Nc3ccc4nc(C)cc(OCC5CCCO5)c4c3)ccc2n1 (centres unmarked) [TCMDC-139970] | -0.178% | –
27 | Cc1sc2nc(CSc3ccccc3)nc(N3CCN(CC(=O)N4CCCC4)CC3)c2c1C [TCMDC-125052] | -14.62% | –
28 | Cc1cccc2nc(-c3cccc(-c4cccc(CNCC5CCCO5)c4)c3)[nH]c12.O=C(O)C(F)(F)F (stereo not drawn) [TCMDC-133104] | 76.66% | –
29 | NC(=O)c1cccc(C(=O)Nc2cccc(-c3cccc(-c4nc5ccc(F)cc5[nH]4)c3)c2)c1 [TCMDC-132198] | -10.48% | –
30 | COC(=O)c1cccc(CNCc2ccc(-c3ccc(-c4nc5ccc(F)cc5[nH]4)s3)cc2)c1 [TCMDC-132951] | -33.43% | –
31 | Cc1cc(NC(=O)Nc2ccc3nccc(N4CCN(C)CC4)c3c2)ccc1Br [TCMDC-139361] | 36.21% | –
32 | COc1cc(NC(=O)c2ccc(-c3ccc(C(C)=O)cc3)s2)ccc1OCCN1CCCC1 [TCMDC-138864] | -4.371% | –
33 | CCCN(Cc1ccc(C)cc1)Cc1cc(=O)c2cc(Cl)ccc2[nH]1 [TCMDC-124741] | 52.71% | –
34 | CS(=O)(=O)c1ccc2nc(NC(=O)c3csnn3)sc2c1 [TCMDC-125074] | 49.99% | –
35 | CCCCCN=C(N)c1ccc(OCCCCCOc2ccc(C(N)=NCCCCC)cc2)cc1 [TCMDC-137620] | 63.24% | –
36 | CC(C)CNCc1cccc(-c2ccc(CN(C(=O)NCCc3ccccc3)C3CCN(Cc4ccccc4)CC3)cc2)c1 [TCMDC-140622] | 85.53% | –
37 | COc1ccc(-c2cnc3ccc(NCc4ccc(F)cc4)nn23)cc1OC [TCMDC-136675] | 53.19% | –
38 | O=C(C=Cc1ccc(Cl)c(Cl)c1)NCCCCCN1CCCC(CCCNC(=O)/C=C/c2ccccc2)C1 (centres unmarked) [TCMDC-139577] | 89.65% | –
39 | CN1CCN(CCCN(Cc2cccc(-c3cccc(CNC4CCCC4)c3)c2)C(=O)/C=C/c2ccccc2)CC1 [TCMDC-140543] | 105.2% | –
40 | Cc1ccc(NS(=O)(=O)c2cccs2)cc1-c1cccc(C(=O)Nc2ccc(F)cc2)c1 [TCMDC-133590] | -57.86% | –
41 | CN(C)CCN(C)Cc1ccc(-c2cccc(NC(=O)c3cccc(C#N)c3)c2)cc1 [TCMDC-132651] | -77.89% | –
42 | O=C(/C=C/c1ccc(Cl)c(Cl)c1)N1CCC(CN2CCC(c3c[nH]c4ccc(O)cc34)CC2)CC1 [TCMDC-139786] | 94.36% | –
43 | O=C(Cc1cccc(OCCCN(Cc2cccc(C(F)(F)F)c2Cl)CC(c2ccccc2)c2ccccc2)c1)NCc1ccco1 [TCMDC-141563] | 90.42% | –
44 | CC(=O)Nc1ccc([N+](=O)[O-])c2c(Br)cccc12 [TCMDC-125386] | -53.09% | –
45 | Cc1cc(Nc2c(C(N)=O)cnc3cc(-c4ccoc4)ccc23)ccc1N1CCN(C)CC1.Cl [TCMDC-135441] | -28.97% | –
46 | COc1ccc2nccc([C@@H](O)CN3CCC(NCc4ccc(OC)c(NC=O)c4)CC3)c2c1 [TCMDC-141568] | 1.46% | –

Row | SMILES | % Inhibition | % Inhibition (% Inhibition)
47 | COc1ccc(NC(=O)N2CCCN(CCCCCNC(=O)/C=C/c3ccc(C(F)(F)F)cc3)CC2)cc1Cl [TCMDC-136109] | -28.75% | –
48 | CCOC(=O)C(C)(C)Oc1ccc(C(=C2CC(C)(C)CC(C)(C)C2)c2ccc(O)cc2)cc1 [TCMDC-135525] | -61.64% | –
49 | COc1cccc(Cn2ccc3c4c(N)nc(N)nc4ccc32)c1 [TCMDC-137811] | 100% | –
50 | Cc1[nH]c(CNCCCNc2cc(=O)c3ccccc3[nH]2)c(Br)c1Br [TCMDC-139780] | -12% | –
51 | CC(C)NCc1ccc(-c2cccc(-c3nc4ccccc4[nH]3)c2)cc1 [TCMDC-132550] | -10.92% | –
52 | CCNc1cc(C(=O)N[C@@H](Cc2cc(F)cc(F)c2)[C@H](O)CNCc2cccc(C(F)(F)F)c2)cc(N2CCCCS2(=O)=O)c1 [TCMDC-134678] | -1.763% | –
53 | O=C(Nc1ccc(Cl)c(Cl)c1)N1CCC(CNCc2cccc([N+](=O)[O-])c2)CC1 [TCMDC-141279] | 18.17% | –
54 | CCCc1cc(NC2CCN(C)CC2)nc(Nc2ccc(C)cc2)n1 [TCMDC-134003] | 32.47% | –
55 | Cc1c(C(=O)NC2CCC(CN3CCC(c4c[nH]c5ccccc45)CC3)CC2)cnn1-c1c(Cl)cc(Cl)cc1Cl (centres unmarked) [TCMDC-140357] | 8.343% | –
56 | COc1ccc2ncc(C#N)c(CCN3CCC(NCc4cnc5c(c4)OCCO5)CC3)c2n1 [TCMDC-135230] | 35.06% | –
57 | CCN1CCN(c2ccc(NC(=O)c3cc4c(C)nn(-c5ccccc5)c4s3)cc2C)CC1 [TCMDC-125105] | 8.854% | –
58 | CC(C)OC(=O)c1ccc(NC(=O)N[C@@H](Cc2ccc(O)cc2)C(=O)NC2CC3CCC(C2)N3Cc2ccccc2)cc1 (stereo partly drawn) [TCMDC-136164] | 71.31% | –
59 | COc1ccc2nccc([C@@H](O)CN3CCC(NCc4cnc5c(c4)NC(=O)CS5)CC3)c2c1 [TCMDC-141230] | 6.568% | –
60 | COc1ccc(N(c2nc(-c3cc(Cl)ccc3Cl)cs2)C2CCNCC2)cc1 [TCMDC-136654] | 103.4% | –
61 | O=C(NCCc1ccccc1)N(Cc1cccc(-c2ccc(CNCCc3ccccc3)cc2)c1)C1CCN(Cc2ccccc2)CC1 [TCMDC-140617] | 94.88% | –
62 | CCOC(=O)N1CCN(CCCCNc2c3ccc(Cl)cc3nc3ccc(OC)cc23)CC1.Cl [TCMDC-137579] | 70.35% | –
63 | O=C(/C=C/c1ccc(Cl)cc1)NCCCCCN1CCC(C(=O)Nc2cccc(Cl)c2)CC1 [TCMDC-136119] | -9.305% | –
64 | COc1ccc(Cc2cnc(N)nc2N)cc1OCCCOc1ccccc1 [TCMDC-137364] | -5.696% | –
65 | CCC(C)NC(=O)Nc1ccc(-c2cccc(-c3nc4ccc(C(F)(F)F)cc4[nH]3)c2)cc1 (centres unmarked) [TCMDC-133240] | 1.328% | –
66 | NC(=O)c1cccc(Nc2nccc(Nc3ccc(Oc4ccc5ccccc5c4)cc3)n2)c1 [TCMDC-138600] | -22.11% | –
67 | CC1CCCN1Cc1cccc(-c2ccc(C(=O)NCCOc3ccccc3)s2)c1 (stereo not drawn) [TCMDC-133066] | -6.821% | –
68 | C=CCN1C(=O)C(C(C)=O)=C(O)C1c1ccccc1 (stereo not drawn) [TCMDC-131675] | 0.4612% | –
